The record followed here is PubChem BioAssay (NCI).

About 83,000 compounds went through this panel and 20% of them were active in at least one assay; those are over-represented in the sample as a whole.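 Growth was measured after 48 h exposure to one concentration of compound in 96-well plates. Values under 10 count as active.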 Unmarked numbers belong to inactive results. The source made the active and inactive calls.

What all share (test): NCI-60 one-dose screen, 48 h (100 = growth as untreated, 0 = no growth, -100 = all killed)
Holding throughout (conditions): 10 µM unless noted

Assay [1] relates to NCI-H23 lung.
For assay [2], the system named is NCI-H226 lung.
Assay [3] concerns NCI-H322M lung.
Assay [4] concerns HOP-62 NSCLC.
Assay [5] relates to NCI-H460 lung.
Assay [6] relates to HOP-92 NSCLC.
Assay [7] has as its system NCI-H522 lung.
Assay [8] relates to A549/ATCC NSCLC.
Assay [9] has as its system 786-0 renal.
For assay [10], the system named is COLO 205 colon.
Assay [11] deals with DU-145 prostate.
Assay [12] has as its system K-562 leukemia.
Assay [13] deals with MALME-3M melanoma.
The subject of assay [14] is MDA-MB-231 breast.
In assay [15] the test system is RXF 393 renal.
For assay [16], the system named is SF-268 CNS.
Assay [17] relates to SF-295 CNS.
Assay [18] deals with UACC-257 melanoma.
Assay [19] concerns M14 melanoma.

As for `c1ccc2sc(SCCCn3ccnc3)nc2c1`, the growth is 81.4% in assay [1]; 74.8% in assay [2]; 98.7% in assay [3]; 99.7% in [4]; 97.8% in assay [5]; 78.9% in [6]. Further, the growth was 50.4% in assay [7]; 74.9% in assay [8]; 104% in assay [9]; 98.2% in assay [10]; 101% in assay [11]; 103% in assay [12]. For the same molecule, the growth was 96.1% in assay [13]; 89.6% in [14]; 95.2% in [15]; 98.4% in assay [16]; 97.4% in [17]; 87.3% in assay [18]. In assay [19], the growth was 102%.
Turning to `O=C(C[C@@H](C(=O)NCc1cccc(C(F)(F)F)c1)N1C(=O)[C@@H](N2C(=O)OC[C@@H]2c2ccccc2)[C@H]1/C=C/c1ccccc1)NC1CCN(Cc2ccccc2)CC1`, the growth in [1] was 36.2%; in assay [2], 88.6%; in [3] it was 73.1%; in [4], 72.7%; in [5] it was 13.1%; in assay [6] it was 76.7%. Further, the growth in assay [7] was 33.8%; in assay [8], 53.5%; in assay [9], 76.3%; in assay [10], 45.7%; in [11] it was 67.2%; in [12], -51% (active). Besides, the growth in assay [13] is -17.1% (active); in assay [14], 64.3%; in [15] it was 74.4%; in assay [16], 57.9%; in assay [17], 102%; in assay [18], 77.4%. Further, in [19], the growth is 83.2%.
As for `O=C1c2cc3c(cc2-c2c1c1cc(F)c(F)cc1c(=O)n2C[C@H](O)CO)OCO3`, the growth in [1] was -30.4% (active); in assay [2], -74.1% (active); in assay [3], -3.54% (active); in assay [4] it was -35.2% (active); in assay [5], 1.39% (active); in [6], 9.43% (active). Further, the growth was -3.34% (active) in assay [7]; -57.8% (active) in assay [8]; -20.8% (active) in [9]; -17.9% (active) in assay [10]; 1.97% (active) in assay [11]; 6.33% (active) in [12]. The growth is -21.3% (active) in assay [13]; 5.4% (active) in assay [14]; -51.5% (active) in [15]; 6.49% (active) in assay [16]; -7.95% (active) in [17]; -37.2% (active) in assay [18]. Moreover, the growth in assay [19] was 1.79% (active).
In the case of `O=C(COCc1c(-c2ccccc2)no[n+]1[O-])Nc1ccc(C(=O)/C=C/c2ccc3c(c2)OCO3)cc1`, the growth was 101% in assay [1]; 96.6% in assay [2]; 113% in [3]; 108% in [4]; 112% in [5]; 73.2% in assay [6]. In addition, the growth is 140% in assay [7]; 85.4% in [8]; 113% in assay [9]; 120% in [10]; 116% in [11]; 92.4% in [12]. The growth in assay [13] was 123%; in [14], 101%; in assay [15] it was 95.9%; in assay [16] it was 97.9%; in [17], 103%; in assay [18], 93.3%. Also, the growth in [19] is 109%.
Take `CCOC(=O)C12CCCC1=CC(=O)CC2` (stereo unspecified): the growth in assay [1] is 107%; in [2], 107%; in assay [3], 104%; in [4] it was 101%; in assay [5] it was 107%; in assay [6] it was 107%. In addition, the growth was 105% in [7]; 91.6% in assay [8]; 104% in [9]; 108% in assay [10]; 116% in [11]; 89% in assay [12]. Further, the growth in [13] is 108%; in [14], 111%; in assay [15] it was 113%; in assay [16] it was 103%; in assay [17] it was 115%; in assay [18] it was 94.4%. Also, in assay [19], the growth is 112%.
With `CS(=O)(=O)c1c(Nc2ccccc2)n[nH]c1N`, the growth is 105% in [1]; 105% in assay [2]; 103% in assay [3]; 109% in [4]; 110% in assay [5]; 85% in [6]. The growth in [7] was 100%; in assay [8], 95.9%; in assay [9], 96.7%; in [10], 105%; in assay [11], 115%; in [12], 93.2%. The growth in assay [13] is 124%; in assay [14] it was 103%; in [15], 114%; in [16] it was 111%; in assay [17], 126%; in assay [18], 105%. Also, the growth in [19] was 113%.
Take `C=C1CCC2C3(C)COC(c4ccccc4Br)OC3CCC2(C)C1C/C=C1/C(=O)OCC1OC(C)=O` (stereo unspecified): the growth was -47.7% (active) in assay [1]; -58.3% (active) in assay [2]; 21.7% in assay [3]; 11.5% in assay [4]; 1.8% (active) in [5]; 1.59% (active) in assay [6]. For the same molecule, the growth was -52.7% (active) in assay [7]; 22.7% in assay [8]; -72.8% (active) in assay [9]; -76.7% (active) in [10]; 21.4% in assay [11]; -43% (active) in assay [12]. Also, the growth was -44.6% (active) in assay [13]; -37.1% (active) in assay [14]; -57.2% (active) in assay [15]; -13.4% (active) in [16]; 27.6% in [17]; -41.6% (active) in assay [18]. Besides, in assay [19], the growth was -36.7% (active).
Consider `CC/C=C\C[C@H](O)C/C=C1/C(=O)C=C[C@@H]1C/C=C\CCCC(=O)NC`, for which the growth is -18.8% (active) in [1]; -41.1% (active) in [2]; 20.7% in assay [3]; -24.3% (active) in assay [4]; -49.9% (active) in assay [5]; 48.4% in [6]. For the same molecule, the growth in assay [7] was -15.6% (active); in assay [8], -36.7% (active); in assay [9] it was -39.1% (active); in assay [10] it was -25.2% (active); in assay [11], 15%; in assay [12], 0.291% (active). For the same molecule, the growth in [13] is -27.9% (active); in assay [14], 26.5%; in [15] it was -79.1% (active); in [16], 27.7%; in assay [17] it was 8.54% (active); in assay [18], -19% (active). In [19], the growth is 6.09% (active).
Consider `CCN(CC)C12CCCCC1(C)C(C#N)(C#N)C(C#N)=C(N)O2` (stereo unspecified), for which the growth in [1] was 101%; in [2], 95.6%; in assay [3], 91.3%; in assay [4], 98.8%; in assay [5], 114%; in assay [6], 83.8%. For the same molecule, the growth in assay [7] was 105%; in assay [8], 106%; in assay [9], 108%; in [10] it was 140%; in [11] it was 107%; in [12] it was 95.5%. Further, the growth is 92.3% in [13]; 108% in assay [14]; 144% in assay [15]; 99.6% in assay [16]; 98% in assay [17]; 114% in [18]. Further, in assay [19], the growth was 102%.
